# Where a name gives a salt, the structure may show the parent alone.
# Test system: Danio rerio larvae (5 dpf)
# Assay: excitability to 1-s acoustic pulses, difference vs DMSO (percentage points (treated minus DMSO)); higher = more of the behaviour than the DMSO vehicle control
# Settings: 10 µM; exposure time: 3 h pre-incubation + 3 h imaging
# Description: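 5-dpf wild-type zebrafish larvae were imaged in 96-well plates. They were treated with 190 Tocris FDA-approved drugs at 10 µM (1 µl/ml DMSO) for 3 h before and 3 h during imaging at 28.5 °C, 48 larvae per drug. Automated image analysis gave % time moving and optomotor responses. Values are drug group mean minus DMSO vehicle mean (n=844), in percentage points, for 10 behaviours.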
row,SMILES,excitability to 1-s acoustic pulses
1,C=C1C[C@@H]2[C@H](CC[C@]3(C)C(=O)CC[C@@H]23)[C@@]2(C)C=CC(=O)C=C12 [Exemestane],11.5
2,Cc1cccc([C@H](C)c2c[nH]cn2)c1C [Dexmedetomidine hydrochloride],8.78
3,O=c1[nH]c2ccccc2n1C1CCN(CCCC(c2ccc(F)cc2)c2ccc(F)cc2)CC1 [Pimozide],-3.54
4,CC[C@@H](C(N)=O)N1CCCC1=O [Levetiracetam],1.84
5,COc1cc2c(cc1OC)C1CC(=O)C(CC(C)C)CN1CC2 (configuration not stated) [Tetrabenazine],21.7
6,CC(C)C[C@H]1C(=O)N2CCC[C@H]2[C@]2(O)O[C@](NC(=O)[C@@H]3C=C4c5cccc6[nH]c(Br)c(c56)C[C@H]4N(C)C3)(C(C)C)C(=O)N12 [Bromocriptine mesylate],17.6
7,CC(O)(CS(=O)(=O)c1ccc(F)cc1)C(=O)Nc1ccc(C#N)c(C(F)(F)F)c1 (configuration not stated) [Bicalutamide],3.69
8,C=CCN1C[C@H](C(=O)N(CCCN(C)C)C(=O)NCC)C[C@@H]2c3cccc4[nH]cc(c34)C[C@H]21 [Cabergoline],10
9,COc1ccc(C(CN(C)C)C2(O)CCCCC2)cc1 (configuration not stated) [Venlafaxine hydrochloride],8.33
10,CN1C[C@H](C(=O)N[C@]2(C)O[C@@]3(O)[C@@H]4CCCN4C(=O)[C@H](Cc4ccccc4)N3C2=O)C[C@@H]2c3cccc4[nH]cc(c34)C[C@H]21 [Dihydroergotamine mesylate],1.17
11,N[C@@H]1C[C@H]1c1ccccc1 [Tranylcypromine hydrochloride],0.887
12,CCN(C)C(=O)Oc1cccc([C@H](C)N(C)C)c1 [Rivastigmine tartrate],2.04
